In PubChem BioAssay AID1159580 (chemical genetic matrix, 2015):
The whole screen tested about 5,500 compounds, of which about 2,000 (36%) were called active. About 18% were inconclusive and are not listed. Cut-off read from the data, not from the text of the source: active = normalized growth mostly below about 0.91 (no sharp cut-off); inconclusive = no clear call, values can overlap the other calls; inactive = mostly above about 0.92. This is one part of the list.

Assay: chemical genetic growth profiling, strain panel (AID 1159580);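 note: tested at 20 µM; growth read once vehicle control cultures reached saturation at 30 °C; 1 = growth at the plate median or of vehicle wells; lower values mean less growth of the strain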
Details: S. cerevisiae deletion strains, growth OD

Measured: normalized growth

COc1ccc2c(c1)c(CC(=O)O)c(C)n2C(=O)c1ccccc1
inactive: locus YAL040C, strain CLN3, hits give low values 1.03 | locus YDR150W, strain NUM1, hits give low values 0.99 | locus YDR363W, strain ESC2, hits give low values 1.04 | locus YER002W, strain NOP16, hits give low values 1 | locus YGR078C, strain PAC10, hits give low values 1.03 | locus YGR229C, strain SMI1, hits give low values 1.02 | locus YNL153C, strain GIM3, hits give low values 0.986 | locus YNL175C, strain NOP13, hits give low values 1.02 | locus YNL197C, strain WHI3, hits give low values 1.01 | locus YNL224C, strain SQS1, hits give low values 1.02 | locus YOR083W, strain WHI5 (second series), hits give low values 1.03 | locus YPL055C, strain LGE1, hits give low values 1 | locus YPL241C, strain CIN2, hits give low values 0.998
